Methyltransferases: Primary Screen for Target Class Profiling of Small Molecule Inhibitors of Methyltransferases; purified enzyme, MTase-Glo SAH luminescence; hits give low values; calls only at 40 µM; 25,000 tested, 3.9% active; call rule not given here
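Each enzyme was assayed with SAM and its substrate. SAH formation detected by MTase-Glo luminescence; single-point 40 uM screen[…].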
An asterisk follows results filed as active; i = inactive; + = active, no number; ! = repeats disagree. This is one part of a sample in which hits are shown more often than they occur. % is set by controls: 0 for no effect and ±100 for the full control effect.

SMILES | Methyltransferases
COc1cccc(C(=O)Cn2nc3n(Cc4ccccc4)c(=O)c4ccccc4n3c2=O)c1 | i
COc1ccccc1CNC(=O)C1(C)Cn2c(cc3ccccc32)C(=O)N1CCc1ccccc1 (configuration not stated) | i
CC(CN1C(=O)c2cc3sccc3n2CC1(C)C(=O)NC1CCCCCC1)c1ccccc1 (configuration not stated) | i
Cc1ccc(CNC(=O)Cn2nc3n(C(C)C)c(=O)c4ccc(C(=O)NCC(C)C)cc4n3c2=O)cc1 | i
CCc1ccc(S(=O)(=O)Nc2ccc3c(c2)n(C)c(=O)n3C)cc1 | i
CC1(C)CC[C@]2(C(=O)O[C@@H]3O[C@H](CO)[C@@H](O)[C@H](O)[C@H]3O)CC[C@]3(C)C(=CCC4[C@@]5(C)CC[C@H](O[C@@H]6O[C@H](C(=O)O)[C@@H](O)[C@H](O)[C@H]6O)C(C)(C)C5CC[C@]43C)C2C1 (some centres not stated) | i
CCCn1nc(CNC(=O)Cc2cccc(F)c2)c2ccccc21 | i
CCCN1C(=O)c2c(C(=O)NCCc3ccc(C)cc3)ncn2CC1(C)C(=O)NCc1ccc(F)cc1 (configuration not stated) | i
CC(C)OCCCNC(=O)C1(C)Cn2cnc(C(=O)Nc3cccc(Cl)c3)c2C(=O)N1C1CC1 (configuration not stated) | i
CCN1C(=O)c2c(C(=O)NCc3cc(Br)ccc3OC)ncn2CC1(C)C(=O)NC1CCCC1 (configuration not stated) | i
CN(C)C/C=C/C(=O)Nc1cc2c(Nc3ccc(F)c(Cl)c3)ncnc2cc1OC1CCOC1 (configuration not stated) | +
Brc1c(Br)c(Br)c2[nH]cnc2c1Br | +
Nc1c(S(=O)(=O)O)cc(Nc2ccc(Nc3nc(Cl)nc(Nc4ccc(S(=O)(=O)O)cc4)n3)c(S(=O)(=O)O)c2)c2c1C(=O)c1ccccc1C2=O | +
CC(C)(O)C1CC=C(C(=O)OCC2OC(Oc3c(O)cc(C(=O)O)cc3O)C(O)C(O)C2O)CC1 (configuration not stated) | +
CSc1ccc(CNC(=O)c2cc3n(n2)CC(C)(C(=O)NCc2ccccc2)N(C)C3=O)cc1 (configuration not stated) | i
O=C1c2ccccc2C(=O)c2cc(S(=O)(=O)N(CCO)CCO)ccc21 | +
CC(=O)NC1CCN(Cc2cn(-c3ccc(C)cc3)nc2-c2cccc(C)c2)C1 (configuration not stated) | i
Cc1ccc(N(C)C(=O)Cn2c(=O)oc3cc(S(=O)(=O)N4CC(C)CC(C)C4)ccc32)cc1 (configuration not stated) | i
COc1cc2c(cc1OC)N1C(=O)C[C@]34C=CCN5CC[C@@H]2[C@@H](CC3)[C@]514 | +
CC(C)c1ccc(NC(=O)CSc2nnc3[nH]c(=O)c(C(C)(C)C)nn23)cc1 | i
CCOc1ccc(C2c3cccn3-c3sc4c(c3CN2C(=O)Nc2ccc(C(=O)OC)cc2)CCCC4)cc1 (configuration not stated) | i
Cc1nnc(C[C@@H]2C=C(c3ccc(Cl)cc3)c3ccccc3-n3c(C)nnc32)o1 | +
Cc1ccc(C)c(N2CCN(C(=O)c3ccc4c(=O)[nH]c5c(C(=O)NC(C)C)sc(=S)n5c4c3)CC2)c1 | +
CCC(C)NC(=O)c1ccc2c(=O)n(C3CC3)c3nn(CC(=O)NCc4ccccc4)c(=O)n3c2c1 (configuration not stated) | i
Nc1ncnc2c1ncn2[C@@H]1O[C@H](COP(=O)(O)CP(=O)(O)OP(=O)(O)O)[C@@H](O)[C@H]1O | i
SMILES | Methyltransferases
COc1ccccc1N1CCN(c2ncnc3n[nH]c(Br)c23)CC1 | +
Cc1ccc(Cn2c(=O)c3ccc(C(=O)NCC(C)C)cc3n3c(=O)n(Cc4ccccc4F)nc23)cc1 | i
Cc1ccc(Cl)cc1N1C(=O)c2cc(C(C)(C)C)nn2CC1(C)C(=O)NC1CCCCC1 (configuration not stated) | i
COc1ccccc1CNc1nc2c(S(=O)(=O)c3cc(C)ccc3C)nnn2c2ccccc12 | i
O=C(Nc1nn(Cc2ccccc2)c2cccc(N3CCOCC3)c12)C1CCC1 | i
COc1ccc(CNc2nc3c(-c4cccc(Br)c4)nnn3c3ccccc23)cc1 | i
CCCn1c(=O)c2ccccc2n2c(=O)n(CC(=O)Nc3ccccc3OC)nc12 | i
Cc1ccc2n1CCN(C(=O)Nc1ccc(F)c(Cl)c1)C2C(C)C (configuration not stated) | i
O=C(CCCc1nnc2n3nc(-c4ccccc4)nc3c3ccccc3n12)NC1CCN(Cc2ccccc2)CC1 | i
CCC(C)NC(=O)c1ccc2c(=O)n(CCC(C)C)c3nn(Cc4cccc(F)c4)c(=O)n3c2c1 (configuration not stated) | i
COc1ccc(OC)c(CN2C(=O)c3cc4ccccc4n3CC2(C)C(=O)NCCC(C)C)c1 (configuration not stated) | i
CC(=O)NC(Cc1c[nH]c2ccccc(=O)c12)C(=O)O (configuration not stated) | +
CCCCN1C(=O)c2ccccc2C(C(=O)NC2CC2)C12CCCCC2 (configuration not stated) | i
COc1ccc(OC)c2c1cc1n2CC(C)(C(=O)NC2CCCCC2C)N(Cc2cccs2)C1=O (configuration not stated) | i
COC(=O)c1ncn2c1C(=O)N(Cc1ccc(C)cc1)C(C)(C(=O)NCCCOC(C)C)C2 (configuration not stated) | i
COC(=O)c1cc(OC)cc(OC)c1C(=O)c1c(OC)cc2c(c1O)C1CCCC(C)(O2)O1 (configuration not stated) | i
Cc1ccc(Cn2c(=O)c3ccc(C(=O)NC4CCCC4)cc3n3c(=O)n(CC(=O)NC(C)C)nc23)cc1 | i
C=C(CO)C(=O)O[C@H]1C[C@@]23O[C@@H]2CC/C(=C/[C@H]2OC(=O)C(=C)[C@H]12)CO[C@H]3O | i
CCCOC(=O)Cn1c(=O)oc2cc(S(=O)(=O)NCC(C)c3ccccc3)ccc21 (configuration not stated) | i
Cc1ccccc1-c1cc(O)c2c(c1)CN(C(=O)C1CCNCC1)CCO2 | i
Cc1nnc(N2CCC3(CCC(=O)N(CCCN(C)C)C3)CC2)c2ccccc12 | i
CCOC(=O)c1cc2n(n1)CC(C)(C(=O)NCCC(C)C)N(c1ccc(C)cc1C)C2=O (configuration not stated) | i
Cc1ccc(CN2CC(=O)N(Cc3cccc(F)c3)c3ccccc3S2(=O)=O)cc1 | i
C[C@@H](Oc1cc(-n2cnc3ccc(OC4CCN(C)CC4)cc32)sc1C(N)=O)c1ccccc1Cl | +
CC1CCC(N2C(=O)c3ccc(-c4ccco4)n3CC2(C)C(=O)NC2CCCCCCC2)CC1 (configuration not stated) | i
SMILES | Methyltransferases
Fc1ccccc1CN1CCNc2cnc(OCc3cccnc3)cc2C1 | i
CC1CCCCCCCc2cc(O)cc(O)c2C(=O)O1 (configuration not stated) | +
CC1(C(=O)NC2CCCCC2)Cn2nc(-c3ccco3)cc2C(=O)N1CCc1ccc(Cl)cc1 (configuration not stated) | i
Cc1cc2c(cc3n2CC(C)(C(=O)NC2CCCCC2)N(CCc2ccccc2)C3=O)o1 (configuration not stated) | i
CCOc1ccc(NC(=O)N2CCn3c(C)ccc3C2CC)cc1 (configuration not stated) | i
Cn1c(=O)c2ccc(C(=O)NC3CCCCC3)cc2n2c(=O)n(CC(=O)NC3CCCCC3)nc12 | i
CCC(C)NC(=O)c1ccc2c(=O)n(C)c3nnc(SCC(=O)Nc4ccc(Cl)cc4)n3c2c1 (configuration not stated) | i
Cc1c(Cl)cccc1NS(=O)(=O)c1ccc2[nH]c3c(c2c1)CCCC3 | i
CCCC1c2ccc(C)n2CCN1C(=O)Nc1ccc(C)c(Cl)c1 (configuration not stated) | i
